{"source": "PubChem BioAssay AID686949", "about": "(The Scripps Research Institute Molecular Screening Center, 2013)", "note": "The campaign covered roughly 3,200 compounds. About 2,200 (69%) were called active.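 How the source made its calls: active means activation, as change over the incubation, above the mean of all tested compounds plus 3 SD (cut at about 13% in these data); inactive means the rest.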 The set was probably picked from earlier hits. A selection follows.", "data": [{"target": "Kallikrein-7 (Homo sapiens) (UniProt P49862)", "sequence (P49862 whole entry, looked up)": "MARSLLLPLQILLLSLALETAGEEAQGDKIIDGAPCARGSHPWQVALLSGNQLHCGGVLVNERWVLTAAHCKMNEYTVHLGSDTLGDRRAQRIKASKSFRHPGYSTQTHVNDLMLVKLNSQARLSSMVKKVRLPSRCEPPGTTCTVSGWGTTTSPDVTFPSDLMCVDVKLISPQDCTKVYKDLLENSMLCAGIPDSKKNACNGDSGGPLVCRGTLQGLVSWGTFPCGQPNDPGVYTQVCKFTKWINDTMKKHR", "experiment": "activation of human kallikrein-7 proenzyme – biochemical, fluorescence intensity, triplicate, confirmation (AID 686949)", "conditions": "purified proKLK7, EDANS-DABCYL substrate fluorescence; at 7 µM; stronger effect = higher value; scaled: vehicle 0, mature enzyme 100", "values": [{"smiles": "CC(C)Cc1nc(Nc2ccc(S(=O)(=O)N3CCCC3)cc2)c2nnn(Cc3ccccc3)c2n1", "activation": "43.6% (active)"}, {"smiles": "CNc1cncc(-c2ccc(NS(C)(=O)=O)cc2)n1", "activation": "39.7% (active)"}, {"smiles": "COc1nc(N=C(N)N)nc2c(C)cccc12", "activation": "23.8% (active)"}, {"smiles": "O=C(O)c1ccc2c(c1)C(=O)N(c1ccc(/C=C/C(=O)c3ccccc3)cc1)C2=O", "activation": "703% (active)"}, {"smiles": "CC1(C)CN(c2ccc(-c3ccnc4ncnn34)cc2)C1=O", "activation": "68.6% (active)"}, {"smiles": "CCN1CCN(C(=O)c2cc3cc4ccc(OC)cc4nc3s2)CC1", "activation": "-15.9% (inactive)"}, {"smiles": "CC1(C)CC(=O)c2cc(OCC(=O)NCC3CCCO3)ccc2O1", "note": "(stereo not drawn)", "activation": "48.1% (active)"}, {"smiles": "Cc1cccn2c(=O)c3cc(C#N)c(=NC(=O)c4cccnc4)n(CC4CCCO4)c3nc12", "note": "(stereo not drawn)", "activation": "-75.3% (inactive)"}, {"smiles": "CN(C)CCCn1c(N)c(C#N)c2nc(C#N)c(C#N)nc21", "activation": "38% (active)"}, {"smiles": "COc1ccc2oc(=O)c(C(=O)N3CCCC3)cc2c1", "activation": "23.8% (active)"}, {"smiles": "CCCCCC(=O)Nc1ccc(-c2cn3cccnc3n2)cc1", "activation": "24.5% (active)"}, {"smiles": "Clc1ccc(-c2cccc3nccn23)cc1", "activation": "8.31% (inactive)"}, {"smiles": "CN(CCc1ccccn1)S(=O)(=O)c1ccc2c3c(cccc13)C(=O)N2", "activation": "68.2% (active)"}, {"smiles": "CCOC(=O)c1[nH]c2ccc(OC)cc2c1NC(=O)CCN1CCN(Cc2ccccc2)CC1", "activation": "1.17% (inactive)"}, {"smiles": "CN(C)CCN1CCN(c2cc(-c3cccc(Cl)c3)nc3ccnn23)CC1", "activation": "0.23% (inactive)"}, {"smiles": "CCCCN(CCCC)CC(O)Cn1c2ccccc2c(=O)c2ccccc21", "note": "(stereo not drawn)", "activation": "13.8% (active)"}, {"smiles": "Cc1ccc(-c2nn(-c3ccccc3)cc2/C=C/C(=O)Nc2cccc(S(N)(=O)=O)c2)cc1", "activation": "263% (active)"}, {"smiles": "O=C(NCCN1CCOCC1)c1cc(-c2cccs2)nc2ccccc12", "activation": "24.8% (active)"}, {"smiles": "Cc1ccsc1-c1cc(C(=O)O)c2c(ccc3ccccc32)n1", "activation": "19.8% (active)"}, {"smiles": "CCOCCCNC(=O)c1cc2c(=O)n3ccccc3nc2s1", "activation": "74.1% (active)"}, {"smiles": "CCS(=O)(=O)Nc1cc(C(=O)OC)ccc1C(=O)OC", "activation": "10% (inactive)"}, {"smiles": "N#Cc1nc(-c2cccc3ccccc23)oc1N", "activation": "70.2% (active)"}, {"smiles": "CCOC(=O)NN1C(=O)c2ccccc2NC1c1cccc(O)c1", "note": "(stereo not drawn)", "activation": "19.6% (active)"}, {"smiles": "COC(=O)Cc1cc(=O)oc2c(C)c(O)ccc12", "activation": "68% (active)"}, {"smiles": "COc1ccc2nc(-c3ccccn3)ccc2c1", "activation": "3.28% (inactive)"}, {"smiles": "Cc1c(C)c2c(OCC(=O)N[C@@H](C(=O)O)c3ccccc3)cc3c(c2oc1=O)CCC(C)(C)O3", "activation": "36.6% (active)"}, {"smiles": "CC(=O)Nc1cc2ccc(OC(C)=O)cc2oc1=O", "activation": "125% (active)"}, {"smiles": "COc1cc2c(cc1OC)CC1(CCCCC1)N=C2", "activation": "43.5% (active)"}, {"smiles": "NC(N)=Nc1nc(-c2ccccc2)c2cc(Cl)ccc2n1", "activation": "-1.67% (inactive)"}, {"smiles": "N#CC1=C(N)Oc2c(sc3ccccc23)C1c1ccco1", "note": "(stereo not drawn)", "activation": "-25.1% (inactive)"}, {"smiles": "Cc1cc(C)c(C#N)c(SCC(=O)NN2CC(=O)N(c3ccccc3F)CC2=O)n1", "activation": "52.8% (active)"}, {"smiles": "CCn1c(=N)c(C(=O)NCCCOC)cc2c(=O)n3cccc(C)c3nc21", "activation": "72.2% (active)"}, {"smiles": "CCN(CC)CCCC(C)n1c2nc(=O)[nH]c(=O)c-2nc2cc(Cl)ccc21", "note": "(stereo not drawn)", "activation": "75.6% (active)"}, {"smiles": "COc1cc2c(cc1OC)C(C(C)C)=NC(C)(C)C2", "activation": "63.8% (active)"}, {"smiles": "Cc1cccn2c(=O)c3cc(C(=O)NCCN4CCOCC4)c(=N)n(Cc4cccnc4)c3nc12", "activation": "17.1% (active)"}, {"smiles": "Cn1cccc1/C=N/NC(=O)CNc1cccc2ccccc12", "activation": "2.27% (inactive)"}, {"smiles": "CNc1cncc(-c2cccc(C(=O)N3CCOCC3)c2)n1", "activation": "38.8% (active)"}, {"smiles": "Oc1ccc2ccc3cccc[n+]3c2c1", "activation": "34.6% (active)"}, {"smiles": "Cc1cc2c(nc1C)CCCN2C", "activation": "0.32% (inactive)"}, {"smiles": "Cc1coc2c1c(C)cc1oc(=O)c(CC(=O)NCC(=O)N[C@H](C(=O)O)C(C)C)c(C)c12", "activation": "38.2% (active)"}, {"smiles": "CN1c2ccccc2-c2nc3ccccc3n2C1c1ccco1", "note": "(stereo not drawn)", "activation": "7.38% (inactive)"}, {"smiles": "COCc1cc(=O)[nH]c2cc(NC(=O)C(F)(F)F)c(C)cc12", "activation": "239% (active)"}, {"smiles": "Nc1ccc2nn(-c3ccc(Cl)cc3)nc2c1", "activation": "65.8% (active)"}, {"smiles": "CC(=O)Nc1ccc(S(=O)(=O)NCC(=O)OCc2cc(=O)oc3ccc4ccccc4c23)cc1", "activation": "218% (active)"}, {"smiles": "COc1cc(C(=O)N2C(=O)c3cccc(N)c3C2=O)cc(OC)c1OC", "activation": "127% (active)"}, {"smiles": "CCCN(CC(=O)NC(=O)NC1CCCCC1)CC(=O)Nc1cc(Cl)ccc1Cl", "activation": "1.91% (inactive)"}, {"smiles": "CC(C)(C)C(=O)Nc1ccc(-c2cn3cccnc3n2)cc1", "activation": "73.9% (active)"}, {"smiles": "Cc1cc(N2CCOCC2)nc2ccc(NC(=S)N3CCN(Cc4ccccc4)CC3)cc12", "activation": "9.27% (inactive)"}, {"smiles": "CC1(C)Oc2ccc3ccc(=O)oc3c2/C(=N/O)C1=O", "activation": "89.9% (active)"}, {"smiles": "COc1cc(/C=C/C(=O)Nc2ccc(OC)c(S(=O)(=O)N3CCOCC3)c2)ccc1OCC#N", "activation": "96.2% (active)"}, {"smiles": "O=C(OC1CCOC1=O)c1ccc(-c2nc3ccccc3s2)s1", "note": "(stereo not drawn)", "activation": "17.6% (active)"}, {"smiles": "CN1CCCc2cc(C#N)c(=O)[nH]c21", "activation": "33.1% (active)"}, {"smiles": "CC(=O)Nc1nc2ncccn2c1-c1ccc(C(F)(F)F)cc1", "activation": "30.9% (active)"}, {"smiles": "c1ccc(-c2cn3cccnc3n2)cc1", "activation": "68.7% (active)"}, {"smiles": "COC(=O)c1c(C)c(C)nc(N)c1C#N", "activation": "71.3% (active)"}, {"smiles": "CNC(=O)COC(=O)c1cc(-c2ccc(OC)cc2)nc2ccccc12", "activation": "88.7% (active)"}, {"smiles": "COc1ccc(CNC(=O)COC(=O)C2=Cc3ccccc3OC2)cc1", "activation": "9.73% (inactive)"}, {"smiles": "CC(C)(C)OC(=O)c1c(N)n(CCCN2CCCC2=O)c2nc3ccccc3nc12", "activation": "69.5% (active)"}, {"smiles": "CC(=O)N1CCN(C(=O)c2cc(-c3ccc(C)o3)nc3ccccc23)CC1", "activation": "62.7% (active)"}, {"smiles": "COCCCn1c(-c2cccs2)nc2nc3ccccc3nc21", "activation": "24.1% (active)"}, {"smiles": "FC(F)(F)Oc1ccc(-c2cn3cccnc3n2)cc1", "activation": "36.4% (active)"}, {"smiles": "CCN1CCN(C(=O)Cn2nc(C)n3c(cc4c(OC)cccc43)c2=O)CC1", "activation": "21% (active)"}, {"smiles": "CC(=O)Oc1ccc2c(C)c(CC(C)O)c(=O)oc2c1", "note": "(stereo not drawn)", "activation": "72.5% (active)"}, {"smiles": "C/C(=C\\c1ccccc1)C1NC(=O)c2c(sc3c2CCCC3)N1", "note": "(stereo not drawn)", "activation": "22.4% (active)"}, {"smiles": "O=C1NC(c2cccc(Cl)c2)Nc2ccccc21", "note": "(stereo not drawn)", "activation": "20.5% (active)"}, {"smiles": "Cc1cc(C)c2c(n1)nn1c(-n3ccnc3)cc(C)nc21", "activation": "50.2% (active)"}, {"smiles": "CCOc1c2ccc(C(=O)NCc3ccc4c(c3)OCO4)cc2nn1C", "activation": "7.8% (inactive)"}, {"smiles": "O=c1c(-c2ccccc2)coc2c(CN3CCOCC3)c(O)ccc12", "activation": "18.1% (active)"}, {"smiles": "C=CCn1c(N)c(S(=O)(=O)c2cccs2)c2nc3ccccc3nc21", "activation": "8.74% (inactive)"}, {"smiles": "Cc1cc(S(=O)(=O)c2cc3ccc(O)c(C)c3oc2=O)ccc1F", "activation": "59.1% (active)"}, {"smiles": "CCOC(=O)C1=C(O)/C(=C/c2ccc(OCC(=O)Nc3ccc(C)cc3)cc2)N=C1C", "activation": "2.24% (inactive)"}, {"smiles": "COc1cccc2sc3cc(NCC[C@@H]4CCCN4C)ccc3c(=O)c12", "activation": "46.9% (active)"}, {"smiles": "CCOC(OCC)c1ccc(/C=C\\c2nccc(N)n2)cc1", "activation": "-9.52% (inactive)"}, {"smiles": "COC(=O)C1=NN(c2ccccc2)C2C(=O)N(c3ccccc3OC)C(=O)C12", "note": "(stereo not drawn)", "activation": "21.2% (active)"}, {"smiles": "CN(C(=O)COc1ccccc1)c1nnc(-c2ccncc2)s1", "activation": "111% (active)"}, {"smiles": "COC(=O)c1cc(N2CCNCC2)nc2ccccc12", "activation": "17.1% (active)"}, {"smiles": "COc1ccc(-c2cn3cccnc3n2)cc1", "activation": "68.6% (active)"}, {"smiles": "COC(=O)c1ccc(C2C3=C(Nc4nnnn42)c2ccccc2OC3)cc1", "note": "(stereo not drawn)", "activation": "5.83% (inactive)"}, {"smiles": "O=C(Oc1c(-c2ccco2)oc2ccccc2c1=O)c1cccnc1", "activation": "22.3% (active)"}, {"smiles": "CC(=O)NN1C(=O)c2ccccc2NC1c1ccccc1", "note": "(stereo not drawn)", "activation": "33.8% (active)"}, {"smiles": "CN(C)Cc1c(O)ccc2c(=O)c(-c3ccccc3Cl)coc12", "activation": "70.2% (active)"}, {"smiles": "Cc1cccc(C)c1NC(=O)C(c1ccccc1)N1CC(=O)Nc2ccccc21", "note": "(stereo not drawn)", "activation": "40.3% (active)"}, {"smiles": "Cc1c(C)c2c(OCC(=O)NCCCO)cc3c(c2oc1=O)CCC(C)(C)O3", "activation": "44.6% (active)"}, {"smiles": "Nc1ccccc1-c1nc2ccncc2[nH]1", "activation": "2.63% (inactive)"}, {"smiles": "COc1ccc2c(c1)CCc1cn3ncc(C#N)c3nc1-2", "activation": "-106% (inactive)"}, {"smiles": "Cc1cc2cc3n(c2nn1)N=C(Cl)CC3", "activation": "33.3% (active)"}, {"smiles": "COc1cccc(OCc2cc(/C=N/NC(=O)c3nc(Cl)c(Cl)c(N)c3Cl)ccc2OC)c1", "activation": "62.4% (active)"}, {"smiles": "CC(C)=NN1C(=O)c2ccccc2NC1(C)C", "activation": "25% (active)"}, {"smiles": "COc1ccc(C2=CC(c3cccc(OC)c3)n3nnnc3N2)cc1", "note": "(stereo not drawn)", "activation": "-12.2% (inactive)"}, {"smiles": "CCN(CC)CCCNC(=O)c1cc2c(=O)[nH]c3ccc(C)cc3c2s1", "activation": "1.54% (inactive)"}, {"smiles": "CCc1ccc(-c2cc(C(=O)NCc3ccco3)c3ccccc3n2)s1", "activation": "75.3% (active)"}, {"smiles": "CCCCN(C)CCCNC(=O)c1cc(-c2cccs2)nc2ccccc12", "activation": "-47.1% (inactive)"}, {"smiles": "Cc1ccc2nc3c(cc(C(=O)NCCc4ccccc4)c(=N)n3CC3CCCO3)c(=O)n2c1", "note": "(stereo not drawn)", "activation": "-15.4% (inactive)"}, {"smiles": "CCCCCn1c(=O)c(C(=O)OCC)c(Cl)c2ccccc21", "activation": "-0.17% (inactive)"}, {"smiles": "O=C(Nc1nncs1)c1ccccc1NS(=O)(=O)c1cccs1", "activation": "26.4% (active)"}, {"smiles": "O=C(O)c1cccnc1Sc1ncnc2sc3c(c12)CCC3", "activation": "17.9% (active)"}, {"smiles": "CN(C(=O)c1cc2c(=O)n3ccccc3nc2s1)C1CCCCC1", "activation": "33% (active)"}, {"smiles": "COCC(=O)Nc1nnc(COc2ccccc2)s1", "activation": "-0.07% (inactive)"}]}]}
